Reference: PubChem BioAssay AID686979 (National Center for Advancing Translational Sciences (NCATS), 2013)
The whole screen tested about 420,000 compounds, of which about 50,000 (12%) were called active. Roughly 26% stayed inconclusive and do not appear here. For the sample, actives were picked, then their nearest neighbours and some compounds at random. A number with no mark means an inactive call. The call rests on the fitted dose curve; in most records, active means well fitted inhibition curve with a large enough effect; inconclusive means small, poorly fitted or top-dose-only effect; inactive means flat fitted curve, though single readings scatter.

Experiment: qHTS for Inhibitors of human tyrosyl-DNA phosphodiesterase 1 (TDP1): qHTS in cells in presence of CPT; further: nearly all actives have a fitted effect of over 55% in size
Conditions: chicken DT40 Tdp1-/-;hTDP1 cells + 20 nM CPT, ATP luminescence, 48 h; series mostly up to 46.2 µM; activity change, negative = growth inhibition: at the top concentration
Procedure, shortened: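 Chicken DT40 Tdp1-/- cells stably complemented with human TDP1 were seeded at 400 cells/well in medium containing 20 nM camptothecin, exposed to pin-transferred compounds, and grown at 37 °C for at least 48 hr. Viability was read as ATP luminescence.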
On the % scale 0 is the no-effect control and ±100 the full control effect; potency means the concentration at half of the fitted maximal effect.

Row | SMILES | activity change, negative = growth inhibition | Potency
1 | COC(=O)C[C@H]1C[C@@H]2c3cc(NC(=O)Nc4ccccc4)ccc3O[C@@H]2[C@@H](CO)O1 | -6.14% | –
2 | COc1ccc2[nH]c3c(C)c4cc[n+](C)cc4c(C)c3c2c1 | – | 0.259 µM (active)
3 | NS(=O)(=O)c1ccc(CNC(=O)c2cc(S(=O)(=O)N3CCOCC3)ccc2N2CCCC2)cc1 | -10.3% | –
4 | CCOC(=O)c1ccc(NC(=O)CC2C(=O)N(c3cccc(OC)c3)C(=O)N2C2CCCCC2)cc1 (stereo not drawn) | – | 20.6 µM (active)
5 | Cc1nc(S(=O)(=O)c2ccc(Br)cc2)nc2c1CCC2 | 21.9% | –
6 | C=CCNC(=S)N1CCN(CCN=Cc2c(C)[nH]n(-c3ccc([N+](=O)[O-])cc3)c2=O)CC1 | 7.48% | –
7 | O=C(COc1ccc2c(C(F)(F)F)cc(=O)oc2c1)Nc1ccc2c(c1)OCCO2 | -7.01% | –
8 | Cc1nn2c3cc(N4CCOCC4)ccc3nc2c2ccccc12 | -24.1% | –
9 | CCC1(c2ccccc2)NC(=O)N(CC(=O)Nc2ccccc2C(=O)NC2CCCC2)C1=O (stereo not drawn) | -29.4% | –
10 | COc1cc(Cl)c(C)cc1NC(=O)CSc1nnc(CN2CCCC2)o1 | -20.8% | –
11 | CC(C)(C)CN1C(=O)C(=O)NC[C@H]1Cc1cccc2ccccc12 | -9.63% | –
12 | CN(C)S(=O)(=O)c1cc(NC(=O)CN2C(=O)NC3(CCCc4ccccc43)C2=O)ccc1Cl (stereo not drawn) | – | 16.4 µM (active)
13 | O=C(NNc1c2ccccc2nc2ccccc12)c1cc2ccccc2cc1O | – | 23.1 µM (active)
14 | O=C(CO/N=C/c1ccc(OC(F)F)cc1)NCc1ccc(F)cc1 | -2.12% | –
15 | COc1ccc(S(=O)(=O)N2CCOCC2)cc1NC(=O)COc1ccccc1 | -1.42% | –
16 | Cc1c(NC(=O)Nc2cccc([N+](=O)[O-])c2)c(=O)n(-c2ccccc2)n1C | 17.6% | –
17 | CC(=NNC(=O)c1ccc2nc[nH]c2c1)c1ccc(Br)cc1 | -16.2% | –
18 | CCOC(=O)c1c(NC(=O)CSc2nccc(=O)[nH]2)sc(C)c1C | -10.7% | –
19 | Cc1ccc(S(=O)(=O)NCC(=O)N2CCOCCOCCOCCOCC2)cc1 | 2.53% | –
20 | COC(=O)c1c(NC(=O)COC(=O)[C@@H](NS(=O)(=O)c2ccccc2)C(C)C)sc2c1CCC2 | – | 18.4 µM (active)
21 | CC1CCCN(Cc2nc3c(c(=O)n(C)c(=O)n3C)n2CC(=O)c2ccccc2)C1 (stereo not drawn) | – | 23.1 µM (active)
22 | CC(=O)Nc1cccc(-c2ccnc3c2CC(C)(C(=O)NCc2ccccc2)O3)c1 (stereo not drawn) | – | 0.82 µM (active)

Row | SMILES | activity change, negative = growth inhibition | Potency
23 | CCN(CC(=O)Nc1c(F)cccc1F)C(=O)c1ccc(S(=O)(=O)N2CCCCC2)cc1 | -24% | –
24 | CC(=O)c1c(C)n(-c2ccc(C)cc2)c2ccc(O)cc12 | -5.03% | –
25 | CC(Oc1ccccc1)C(=O)N[C@@H]1C(=O)N2[C@@H]1SC(C)(C)[C@@H]2C(=O)O (stereo partly drawn) | 6.19% [at 21.1 µM] | –
26 | Cc1ccc(-c2csc(NNC(=O)c3ccccc3)n2)cc1 | – | 4.11 µM (active)
27 | Cc1noc(C)c1NC(=O)Nc1ccc2c(c1)C(=O)N([C@H](C)CO)C[C@H](C)[C@@H](CN(C)C(=O)Nc1ccccc1)O2 | 4.33% | –
28 | CCOC(=O)c1c(C)[nH]c(C(=O)OCC(=O)c2ccc(OC)cc2OC)c1C | -17.3% | –
29 | CCCCC/C=C\CC1OC1CCCCCCCC(=O)O (stereo not drawn) | 0.0245% [at 0.628 µM] | –
30 | CC(=O)O[C@H]1CC[C@@]2(C)[C@@H](CC[C@@H]3[C@@H]2CC[C@]2(C)[C@@H](C(C)(C)O)C[C@@H]32)C1 | -27.7% | –
31 | O=C(c1cccs1)n1nc(NCc2ccccc2)nc1NCc1ccccc1 | -2.83% | –
32 | O=C(c1cc(-c2ccc(O)cc2)on1)N1CCOCC1 | 21.7% | –
33 | CC(=O)c1cc(C#N)c(SCC(=O)C(C)(C)C)nc1C | – | 2.82 µM (active)
34 | COc1ccc(-c2cc(C(F)(F)F)nc(SCC(=O)Nc3ccc4c(c3)OCO4)n2)cc1OC | 2.49% | –
35 | NC(CSC(c1ccccc1)(c1ccccc1)c1ccc(-c2ccccc2)cc1)C(=O)O (stereo not drawn) | -28.2% | –
36 | CCN(CC)S(=O)(=O)c1cccc(C(=O)NCC(=O)OCC(=O)NCc2ccccc2)c1 | -13.6% | –
37 | CC1CCN(C2=NC(=O)/C(=C/c3cn[nH]c3-c3ccccc3)S2)CC1 | -28.9% | –
38 | COc1ccc(NC(=O)CCC(=O)Nc2nnc(C3CCCCC3)s2)cc1 | -3.36% | –
39 | Cc1ccccc1OCC(=O)Nc1ccc(N2CCN(C(=O)C(C)C)CC2)c(Cl)c1 | – | 13 µM (active)
40 | Cc1cc(=O)[nH]c(N/N=C/c2ccc3c(c2)OCCO3)n1 | -4.75% | –
41 | Cc1ccc(/C=N/NC(=S)Nc2cccc(S(=O)(=O)N(C)C)c2)o1 | – | 4.61 µM (active)
42 | C=CCn1c(=N)n(CC(O)COc2ccc(OC)cc2)c2ccccc21 (stereo not drawn) | – | 16.4 µM (active)
43 | CC(OC(=O)CNC(=O)c1ccco1)C(=O)Nc1ccc(Cl)cn1 (stereo not drawn) | 3.92% | –
44 | O=C(NCc1ccccc1)C(c1ccco1)N(C(=O)c1csnn1)c1ccccc1F (stereo not drawn) | -13% | –

Row | SMILES | activity change, negative = growth inhibition | Potency
45 | O=C(Nc1nccs1)C1CCCN1S(=O)(=O)c1cccc2cccnc12 (stereo not drawn) | -29.8% | –
46 | COc1ccc(NC(=O)c2ccco2)cc1NC(=O)c1ccc(C#N)cc1F | -2.04% | –
47 | COCCNC(=O)CSc1c(C)cnc2c1c(=O)n(C)c(=O)n2C | 6.75% | –
48 | COc1cc2ccccc2cc1C(=O)Nc1ccccc1C | -16.1% | –
49 | OCC(O)CN(c1ccccc1)c1ccccc1 (stereo not drawn) | -5.37% | –
50 | CC(C)C(=O)Nc1ccc2c(c1)oc1ccccc12 | -28.2% | –
51 | O=C(CCCN=C1NS(=O)(=O)c2ccccc21)OCC(=O)c1ccc(F)c(F)c1 | 27.8% | –
52 | Cc1cc(=O)oc2cc(NC(=O)C(C)Oc3ccccc3)ccc12 (stereo not drawn) | -3.45% | –
53 | CC(C)c1ccc(S(=O)(=O)N2CCC3(CC2)OCCO3)cc1 | -2.81% | –
54 | CCCc1nc2ccccc2n1C(C)C(=O)NC(C)(C)C (stereo not drawn) | -17.6% | –
55 | COc1ccc2c(CC(=O)OCC(=O)NC(N)=O)coc2c1 | -2.76% | –
56 | COc1ccc(S(=O)(=O)N2CCOC2CNC(=O)C(=O)NCc2ccc(F)cc2)cc1 (stereo not drawn) | 0.226% | –
57 | C=CCNC(=O)c1ccc2c3n(nc2c1)-c1ccc(C)cc1CO3 | – | 20.6 µM (active)
58 | Cn1c(C(=O)Nc2cccc(C(F)(F)F)c2)cc2c(=O)n3ccccc3nc21 | – | 14.6 µM (active)
59 | Cc1cccc(CSc2nc3ccncc3n2Cc2ccc(C(=O)O)cc2)c1 | -0.967% | –
60 | Cc1cc(C)nc(Nc2cc([N+](=O)[O-])ccc2C)n1 | 8.55% | –
61 | Cc1c(CC(=O)NCCCCCC(=O)O)c(=O)oc2cc3occ(-c4ccccc4)c3cc12 | 11.6% | –
62 | N#Cc1nc(/C=C/c2ccc(F)cc2)oc1NCc1ccc(F)cc1 | -22.3% | –
63 | O=S(=O)(c1ccc(Br)cc1)N1CCC(c2nc3ccccc3[nH]2)CC1 | – | 18.4 µM (active)
64 | COc1ccc(NC(=O)NNC(=O)COc2cc(C)c(Cl)c(C)c2)c(OC)c1 | -9.26% | –
65 | O=C(COc1ccc(Br)cc1)OCC(=O)c1ccc[nH]1 | -2.95% | –
66 | O=C(CC1Oc2ccccc2NC1=O)NCCCN1CCN(Cc2ccccc2)CC1 (stereo not drawn) | 12% | –

Row | SMILES | activity change, negative = growth inhibition | Potency
67 | O=C(NCCc1c[nH]c2ccc(Cl)cc12)c1ccc([N+](=O)[O-])cc1 | -0.327% | –
68 | CCn1c(CNC(=O)C23CC4CC(CC(C4)C2)C3)nnc1SCC(=O)Nc1ccc(OC)cc1 | -21.9% | –
69 | Fc1ccc2[nH]c3c(N4CCSCC4)ncnc3c2c1 | – | 11.6 µM (active)
70 | COc1cc(NC(=O)COC(=O)c2ccc([N+](=O)[O-])s2)cc(OC)c1OC | -26.9% | –
71 | O=C(c1cc2cc(Br)cc(Br)c2oc1=O)N1CCOCC1 | 1.58% | –
72 | Cc1cc(NC(=O)Nc2ccc(Cl)cc2)n(-c2ccccc2)n1 | 1.8% | –
73 | COc1ccc(N(CC(=O)N2CCCCCC2)S(=O)(=O)c2ccccc2)cc1 | 0.579% | –
74 | O=C(NCC1Cc2cc(F)cc(-c3cnccn3)c2O1)C1COc2ccccc2O1 (stereo not drawn) | 16.4% | –
75 | O=C(COc1ccccc1)Nc1ccc(F)cc1 | -2.03% | –
76 | Cc1cc(C(=O)NC2CCCc3c2cnn3-c2cccc(C)c2C)c(C)o1 (stereo not drawn) | – | 13 µM (active)
77 | CN(CC(=O)NCc1ccc2c(c1)OCO2)CC(=O)Nc1ccc(F)c(F)c1F | -7.17% | –
78 | COc1cc(C(=O)NCC(c2ccc(Cl)cc2)N2CCOCC2)cc(OC)c1OC (stereo not drawn) | – | 16.4 µM (active)
79 | CCCCCCCCCCOC(=O)Cn1c(COc2cccc(OC)c2)[n+](C)c2ccccc21 | – | 2.31 µM (active)
80 | CCOc1ccccc1CNS(=O)(=O)c1cc(-c2cc(C)no2)ccc1C | -8.67% | –
81 | Cc1cc(C(=O)CCC(=O)NNC(=O)c2ccccc2O)c(C)s1 | 3.31% | –
82 | COc1ccc(S(=O)(=O)NCc2ccc(C(=O)N(C)Cc3ccco3)cc2)cc1 | -26.5% | –
83 | O=S(=O)(NCC1CC1)c1ccc(F)c(Cl)c1 | 8.32% | –
84 | c1ccc(CC2CCN(c3nc4ccccc4n4cnnc34)CC2)cc1 | -8.49% | –
85 | CCC(C)CN1C(=O)CN(S(C)(=O)=O)CC1(C)C(=O)Nc1ccc2c(c1)OCCO2 (stereo not drawn) | -11.4% | –
86 | CC(=O)OC1CCC2(O)CC1(C)CCC1C2CC1(C)C (stereo not drawn) | -0.352% | –
87 | CC1CC(NC(=O)/C(C#N)=C/c2ccc[nH]2)CC(C)(C)C1 (stereo not drawn) | – | 0.0184 µM (active)
88 | COC(=O)C(C)NC(=O)COc1ccc2ccccc2c1 (stereo not drawn) | -9.85% | –

Row | SMILES | activity change, negative = growth inhibition | Potency
89 | Cn1c(=O)c2c(nc(Oc3ccc(C#N)cc3)n2Cc2ccc(Cl)cc2Cl)n(C)c1=O | -12.4% | –
90 | CCOc1ccc(NC(=O)c2cc(C)nc3ccccc23)cc1 | 9.45% | –
91 | CC(=O)Nc1ccc(S(=O)(=O)Oc2ccc(/C=N/N=C3/NC(=O)C(CC(=O)O)S3)cc2)cc1 (stereo not drawn) | -18.8% | –
92 | Nc1nonc1-c1nc2ccccc2n1Cc1ccc(F)cc1 | – | 16.4 µM (active)
93 | COCC1CCCN(Cc2nc(-c3ccc4c(c3)OCO4)no2)C1 (stereo not drawn) | 9.31% | –
94 | COc1cc(/C=C2\C(=N)N3N=C(CC(=O)N4CCOCC4)SC3=NC2=O)cc(OC)c1OC | -6.19% | –
95 | C=C1C=C(C)n2ncc(C(=O)Nc3ccccc3O)c2N1 | -15.4% | –
96 | C[C@H](NC(=O)c1ccccc1)C(=O)OCC(=O)c1c[nH]c2ccccc12 | -21.6% | –
97 | COc1cc(-c2cc(C(=O)OCC(=O)Nc3ccc4c(c3)OCO4)c3ccccc3n2)cc(OC)c1OC | -18.6% | –
98 | CCc1ccc(N(CC(=O)Nc2sc3c(c2C(=O)OC)CCCC3)S(C)(=O)=O)cc1 | – | 23.1 µM (active)
99 | O=C(CN1C(=O)CCS(=O)(=O)c2ccccc21)NCc1ccc(F)cc1 | 2.03% | –
100 | O=C1Nc2cc(Cl)c(Cl)cc2N(O)N1c1cc(Cl)cc(Cl)c1 | -23% | –
101 | COc1ccc(NC(=O)N2CCCC(c3nc(-c4ccc(F)cc4)no3)C2)cc1 (stereo not drawn) | – | inactive
102 | Cc1ccc(-c2nn3c(=O)cc(CN4CCN(S(=O)(=O)c5ccc(Cl)cc5)CC4)nc3s2)cc1 | -12.6% | –
103 | CC(C)=CCN1CCN(Cc2cc3ccccc3[nH]2)CC1CCO (stereo not drawn) | -6.87% | –
104 | Cc1cc(C#N)c(SCC(N)=O)nc1-c1ccc(F)cc1 | -6.67% | –
105 | CCOC(=O)c1ccc(NC(=S)N2CCCC2)cc1 | 5.97% | –
106 | C/C(=N\NC(=O)NC1CCCCC1)c1ccc(OC(F)F)cc1OC(F)F | – | 23.1 µM (active)
107 | O=C(O)c1ccccc1C(=O)Nc1nc(-c2ccccc2)cs1 | 1.16% | –
108 | COc1ccc(OCC(=O)Nc2cc(C)c(Cl)cc2OC)c([N+](=O)[O-])c1 | -1.34% | –
